In PMC5540273 (PLoS ONE, 2017):
Read-outs that look alike come from different tables or passages of the source.

What was measured:
ERK1 = test system: T1, ERK1; conditions: concentration: 1 μM, replicates: in singlicate; n = 1
T1 construct: gene MAPK3

ERK2 = test system: T2, ERK2; conditions: concentration: 1 μM, replicates: in singlicate; n = 1
T2 construct: gene MAPK1

ERK3 = test system: T3, ERK3; conditions: concentration: 1 μM, replicates: in singlicate; n = 1
T3 construct: gene MAPK6

ERK4 = test system: T4, ERK4; conditions: concentration: 1 μM, replicates: in singlicate; n = 1
T4 construct: gene MAPK4

ERK5 = test system: T5, ERK5; conditions: concentration: 1 μM, replicates: in singlicate; n = 1
T5 construct: gene MAPK7

ERK8 = test system: T6, ERK8; conditions: concentration: 1 μM, replicates: in singlicate; n = 1
T6 construct: gene MAPK15

ERN1 = conditions: concentration: 1 μM, replicates: in singlicate; n = 1
FAK = test system: T7, FAK; conditions: n = 1
T7 construct: gene PTK2

FER = conditions: concentration: 1 μM, replicates: in singlicate; n = 1
FES = conditions: concentration: 1 μM, replicates: in singlicate; n = 1
[1] = concentration: 1 μM, replicates: in singlicate
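Note: KINOMEscan kinase panel screen.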

Row | Compound | %Inh (ERK1) | %Inh (ERK2) | %Inh (ERK3) | %Inh (ERK4) | %Inh (ERK5) | %Inh (ERK8) | %Inh (ERN1) | %Inh (FAK; 1 µM) | %Inh (FER) | %Inh (FES) | %Inh (FAK; [1])
1 | CS(=O)(=O)c1cccc(CNc2nc(Nc3ccc4c(c3)CCC(=O)N4)ncc2C(F)(F)F)c1 | 0% | 17% | 0% | 0% | 15% | 90% | 0% | 100% | 0% | 12% | –
2 | CCOc1nccc(-c2c(-c3ccc(F)cc3)ncn2C2CCNCC2)n1 [SB-249175] | 0% | 0% | 26% | 13% | 12% | 2% | 1% | – | 9% | 0% | 0%
3 | CN(c1ccc(NC(=O)N2CCN(CCCN3CCOCC3)CC2)cc1)c1ccnc(Nc2ccc(CS(C)(=O)=O)cc2)n1.Cl [GW830899] | 0% | 0% | 0% | 8% | 0% | 0% | 0% | – | 10% | 0% | 34%
4 | COc1cc(Nc2ccnc3cc(-c4ccncc4)ccc23)cc(OC)c1OC.Cl [GW494610] | 0% | 0% | 5% | 0% | 0% | 22% | 10% | – | 26% | 0% | 0%
5 | O=C(Nc1n[nH]c2nc(-c3ccccc3O)ccc12)C1CC1 [SB-711880] | 0% | 0% | 0% | 0% | 0% | 82% | 0% | – | 0% | 0% | 0%
6 | CC(C)(C)c1ccc(C(=O)Nc2cn3cc(-n4ccnc4)ccc3n2)cc1 | 0% | 13% | 10% | 5% | 19% | 0% | 25% | – | 0% | 0% | 7%
7 | CN(c1ccc(F)c(NC(=O)c2cccc(OC(C)(C)C#N)c2Cl)c1)c1ccc2nc(NC(=O)C3CC3)sc2n1 | 1% | 1% | 0% | 0% | 4% | 0% | 0% | – | 0% | 0% | 1%
8 | COc1cccc(CC(=O)N2CCc3cc(-c4cn(C)c5ncnc(N)c45)ccc32)c1 [GSK2608899] | 6% | 13% | 0% | 12% | 0% | 17% | 19% | – | 17% | 0% | 8%
